bovine MsrA act – bovine methionine sulfoxide reductase A activation | purified bovine MsrA, absorbance read-out | activation, % at 10.6 µM | 360,000 compounds, 0.3% hits; in the data active = activation above about 7.5%;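 note: 0% = vehicle and 100% = reference activator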
PKA-R1A activ – activates the PKA-R1A holoenzyme complex; PKA-R1A dissociation, Cy5-IP20 fluorescence polarization; scaled: DMSO 0%, 113 µM cGMP 100%; activation, % at 11.4 µM; 340,000 compounds, 0.083% hits;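 active = percent activation above the mean of all tested compounds plus 3 SD, cut at about 19% in these data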;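 note: higher means more PKAc released from R1A so a rise in polarization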
PKA-R2B activ – PKA-R2B complex activation; P22694+P31323; PKA-R2B holoenzyme dissociation, Cy5-IP20 fluorescence polarization; R2B truncated from residue 108, S112A mutant; 0% DMSO only, 100% 113 µM cGMP; activation, % at 11.4 µM; 340,000 compounds, 0.079% hits;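 active = activation above a cutoff set at the mean over all compounds plus 3 SD, cut at about 18% in these data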;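 note: higher means more holoenzyme dissociation and a rise in polarization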
Target sequence (P31323 whole entry, looked up, other chains not shown, the tested form may be a part): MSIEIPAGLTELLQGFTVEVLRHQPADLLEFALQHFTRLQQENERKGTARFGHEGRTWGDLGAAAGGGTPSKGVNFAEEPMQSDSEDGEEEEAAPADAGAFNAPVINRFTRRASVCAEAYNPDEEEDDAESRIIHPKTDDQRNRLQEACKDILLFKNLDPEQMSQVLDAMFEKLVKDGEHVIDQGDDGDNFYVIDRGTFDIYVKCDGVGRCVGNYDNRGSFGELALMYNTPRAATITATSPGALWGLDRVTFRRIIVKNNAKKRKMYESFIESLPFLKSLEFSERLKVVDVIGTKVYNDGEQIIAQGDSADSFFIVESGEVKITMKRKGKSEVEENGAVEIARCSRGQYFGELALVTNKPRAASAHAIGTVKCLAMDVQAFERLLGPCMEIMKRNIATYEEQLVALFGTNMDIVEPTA
MsrA inhibitor – bovine MsrA inhibition; purified bovine MsrA, absorbance read-out; inhibition, % at 15.5 µM; 360,000 compounds, 0.75% hits; AID 651718;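 note: 0% = vehicle wells with enzyme and 100% = reference inhibitor wells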
MsrA conf – bovine MsrA inhibition, confirmed | purified bovine MsrA, absorbance read-out | shares compounds with MsrA inhibitor | 2,300 compounds, 41% hits | inhibition, % at 15.5 µM;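 note: coupled to thioredoxin reductase with NADPH and selenocystamine and DMSO as substrate; 0% = vehicle only and 100% = full effect of reference inhibitor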
Active calls of the source: *; / = no result shown. Sampled rows, rich in hits. Any-hit rate of the full collection: about 1.1%. Cut-off read from the data, not from the text of the source, unless noted: active = inhibition above about 4.5%; inactive = the rest.

SMILES	bovine MsrA act	PKA-R1A activ	PKA-R2B activ	MsrA inhibitor	MsrA conf
Cc1ccc(C(=O)NCCN2CCC3(CC2)C(=O)NCN3c2ccccc2)cc1	/	/	/	0.5	/
O=C(NN=Cc1ccc(N(CCCl)CCCl)cc1)C(=O)c1c[nH]c2ccccc12	-8.1	-2.9	-6.2	6.0*	1.9
N#Cc1ncc(N=Cc2ccc(N(CCCl)CCCl)cc2)s1	-7.5	-1.9	4.7	5.0*	6.2*
Cc1ccc(OC(=O)N(C)C[C@H]2OCc3cnnn3CCCC(=O)N([C@H](C)CO)C[C@H]2C)cc1	/	/	/	0.3	/
OC1CN2CCCC(O)C2C1O (stereo not drawn)	/	/	/	-0.4	/
ClCCN(CCCl)c1ccc(C=Cc2ccncn2)cc1	-4.5	/	/	0.8	/
COc1ccc2nc(-c3ccc(CN4CCC(n5nnc6ccccc65)CC4)cc3)c(-c3ccccc3)nc2c1	/	/	/	2.6	/
CCn1nc(/C=C/c2ccccc2)nc2c(=O)n(C)c(=O)nc1-2	-6.4	/	/	5.3*	4.6*
CCOC(=O)c1cc(C(O)(C(=O)OC)C(F)(F)F)c(/N=C/N(C)C)o1 (stereo not drawn)	-13.7	-7.8	-6.0	6.8*	3.1
ClCCN(CCCl)c1ccc(C2=NCCc3ccccc32)cc1	-0.3	8.4	0.2	-0.3	/
N#C/C(=C\c1ccc(O)cc1)C(=O)O (tested in a mixture with another compound)	-2.4	-13.3	3.4	4.7*	2.2
CC(C)(C)c1cc([N+](=O)[O-])cc(C(C)(C)C)c1O	/	/	/	22.0*	17.6*
Cc1cccc2nc(-c3ccccc3)c(-c3ccc(CN4CCC(n5c(=O)[nH]c6cc(Cl)ccc65)CC4)cc3)nc12	/	/	/	2.7	/
COc1ccc(CC(=O)C2C(=O)N(C)c3ccccc32)cc1OC (stereo not drawn)	-9.5	-1.6	-3.8	4.9*	1.6
Cc1c(N=Cc2c(O)n(Cc3ccc(F)cc3)c(=O)[nH]c2=O)c(=O)n(-c2ccccc2)n1C	-2.4	-2.3	-2.4	4.9*	3.0
COc1ccc(CC(=O)N2CCN(C)CC2)cc1OC	-0.1	-5.2	-7.5	0.4	/
ClCCN(CCCl)c1ccc(C=NNc2ncccn2)cc1	-10.2	-8.0	-7.4	6.2*	7.4*
Cc1ccc(N2Cc3ccccc3-n3nncc3C2)cc1	/	/	/	-1.6	/
COc1cc(/C=C/[N+](=O)[O-])ccc1O	-8.1	1.1	-6.1	5.5*	4.7*
C=CCn1c(O)c(/C=C/C=Nc2ccccc2)c(=O)[nH]c1=O	-0.4	-10.3	-2.8	5.7*	1.0

From PubChem
